# Most compounds without a hit are left out; they make up all but 19% or so of the library.
# IL-1B inflam inh: inflammasome signaling inhibition, IL-1 beta readout | THP-1 LPS/ATP IL-1B secretion, AlphaLISA, 16 h; stronger effect = lower value | AID 743279 | activity change, % at 57.5 µM | 360,000 compounds, 4.7% hits; in the data active = activity change below about -50%; inconclusive = mostly about -30% to -49%
#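 Secreted IL-1B measured by AlphaLISA bead assay after 16 h compound exposure of THP-1 cells; compounds (final up to 57.5 uM) added 1 h before LPS (250 ng/mL) and ATP (1.25 mM) stimulation; lower signal means less secretion.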
# HT1080 IDH1KD tx: HT-1080 IDH1 knockdown cell toxicity (counter line); 360,000 compounds, 2% hits; HT-1080 IDH1 knockdown viability, ATP luminescence, 48 h; Potency, µM (highest dose often 46.1 µM), inactives show top-dose activity, negative = toxicity, usual class: cytotoxic;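 note: potency is the fitted concentration of half-maximal effect; 0% = DMSO wells and -100% = cell-free medium wells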
#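 After a 2 h attachment period, IDH1KD HT-1080 cells took pin-transferred compound for 48 h at 37 °C; ATP-based luminescence after 10 min room-temperature reagent incubation reported viability.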
# HT1080-NT tox: kills 2HG-producing HT-1080-NT fibrosarcoma cells; HT-1080-NT fibrosarcoma viability, CellTiter-Glo ATP luminescence, 48 h; Potency, µM (highest dose often 46.1 µM), without a hit: at the highest dose activity, negative = less viability, actives largely listed as cytotoxic; 360,000 compounds, 1.6% hits;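 note: NT is the 2HG producing partner of a matched IDH1 knockdown line; potency is the fitted concentration of half-maximal effect; 0% = DMSO-treated cells and -100% = media-only wells without cells; nearly all actives have a fitted effect of over 55% in size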
#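 750 cells/well, RPMI + 5% FBS; 2 h settle, compound pin-transfer, 48 h at 37 degrees C. CellTiter-Glo 10 min RT, luminescence. Normalized to DMSO and media-only wells.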
# DT40 TDP1 no CPT: qHTS for Inhibitors of human tyrosyl-DNA phosphodiesterase 1 (TDP1): qHTS in cells in absence of CPT; Potency, µM (series often up to 46.2 µM), for inactives: top-dose activity change, negative = growth inhibition, actives largely listed as inhibitors; 420,000 compounds, 15% hits; DT40 Tdp1-/- hTDP1 cells, no CPT, ATP luminescence, 48 h; AID 686978, 2013; note: potency is the fitted concentration of half-maximal effect; nearly all actives have a fitted effect of over 55% in size
#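 Readout: luminescence from CellTiter-Glo after 30 min in the dark at RT. Cells: DT40 Tdp1-/- with stable hTDP1, 400/well. Exposure: compounds alone, ≥48 hr, 37 °C.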
# TDP1 cell CPT: DT40-hTDP1 cell growth loss with CPT; chicken DT40 Tdp1-/-;hTDP1 cells + 20 nM CPT, ATP luminescence, 48 h; Potency, µM (series often up to 46.2 µM), for the others: at the top dose activity change, negative = growth inhibition, hits mostly inhibitors; 420,000 compounds, 12% hits; note: potency is the fitted concentration of half-maximal effect; nearly all actives have a fitted effect of over 55% in size
#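 Chicken DT40 Tdp1-/- cells complemented with human TDP1, 400 cells/well, exposed to compounds plus 20 nM camptothecin for at least 48 h at 37 C; viability read as ATP content by CellTiter-Glo luminescence.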
# Active calls of the source: *; i = inactive; ? = inconclusive; · = not tested or not shown. Unless noted, calls come from the whole dose curve; as a rule, active = well fitted curve in the direction sought with a large enough effect; inconclusive = small, poorly fitted or top-dose-only effect, or another doubt; inactive = no such curve, though single readings can be large; an effect the other way counts as inactive or inconclusive. Unless noted, % is set by controls: 0 for no effect and ±100 for the full control effect.
SMILES,IL-1B inflam inh,HT1080 IDH1KD tx,HT1080-NT tox,DT40 TDP1 no CPT,TDP1 cell CPT
O=C(c1cccs1)N(CC1CCCO1)c1nc(-c2ccccc2)cs1 (configuration not stated),-28.6,-8.4%,-7.8%,?,20.6µM*
CCN1C(=O)[C@H]2[C@@H](c3ccc(C(F)(F)F)cc3)N[C@]3(CCCN(Cc4ccc(F)cc4)C3=O)[C@H]2C1=O,2.4,-4.8%,-1.5%,9.2µM*,20.6µM*
Cc1ccc(-c2cn(-c3cccc(Cl)c3)c(S(=O)(=O)CC(=O)Nc3cccc(C)c3)n2)cc1,·,·,·,?,16.4µM*
O=C(Nn1cnc2ccccc2c1=O)c1ccc(Cl)c([N+](=O)[O-])c1,?,13.4%,23.5%,-15.9%,2.8%
CCc1ccccc1NC(=S)NCC1CCN(c2ccc(OC)cc2)C1 (configuration not stated),-7.5,2.3%,?,20.6µM*,?
CC(=O)c1cc(-c2ccccc2)n(CC(=O)Nc2cccc(C)c2C)c1C,10.2,0.7%,-1.3%,-1.8%,6.5%
CCCCCCCN=CC1=C(O)CC(c2ccccc2)CC1=O (configuration not stated),20.7,10.3%,9.6%,-21.8%,-8.3%
CCCCOC(=O)C1CCCC(C(=O)OCCCC)N1 (configuration not stated),9.5,5.1%,12.6%,1.7%,3.6%
Cc1cccc(C2c3[nH]c4ccccc4c3CCN2C(=O)Cc2n[nH]c(C)n2)n1 (configuration not stated),-0.7,-0.1%,-0.6%,-0.4%,1.2%
COCCn1c(C)cc(C(=O)COC(=O)c2cncc(Br)c2)c1C,-11.1,23.9%,9.9%,?,?
CC1(C(=O)NCc2cccc(Cl)c2)Cc2c(-c3cccc(C(N)=O)c3)ccnc2O1 (configuration not stated),73.0,?,?,?,?
CCOC(=O)c1cccc(NC(=O)c2ccc(NC(=O)C3CCCO3)cc2)c1 (configuration not stated),-24.4,-4.7%,8.0%,?,?
O=C(Nc1ccc(Cl)c(S(=O)(=O)N2CCOCC2)c1)C1CCCC1,14.9,0.0%,2.3%,?,-19.7%
O=C(c1ccc2c(=O)n(Cc3ccccc3)c(=S)[nH]c2c1)N1CCOCC1,38.3,-12.7%,0.0%,-28.0%,-19.7%
CC(NC(=O)CCCN1C(=O)CCn2nc(-c3cn(C)c4ccccc34)cc21)c1ccccc1 (configuration not stated),·,·,·,23.1µM*,?
O=C(c1ccncc1)N1CCC2(CC1)CCN(c1ccc(-c3ccccc3)cc1)CC2,·,·,·,?,6.51µM*
CN(C)CCN(C)C1CN(CCc2ccccc2)S(=O)(=O)C1 (configuration not stated),0.0,1.4%,2.7%,-8.2%,-11.3%
CCOc1ccc(CC(=O)N2CCc3cc(OC)c(OC)cc3C2COc2ccc3c(C)cc(=O)oc3c2)cc1 (configuration not stated),·,·,·,-9.7%,-25.1%
Cc1ccc2c(=O)cc(C(=O)NCc3ccccc3)oc2c1C,1.1,-0.2%,10.0%,?,-1.4%
CCOc1cc(OCC)cc(C(=O)N2CCC[C@H]2C(=O)N2CCC[C@H]2C(=O)N(C)Cc2ccccc2)c1,17.3,17.1%,21.0%,0.164µM*,5.6%
CCCOc1ccccc1C(=O)N1CCCCC1CCN1CCOCC1 (configuration not stated),·,·,·,-17.0%,4.4%
NC(=O)[C@H]1CC2(CC(c3cccc(NC(=O)COc4ccc(Cl)cc4)c3)=NO2)CN1C(=O)C(c1ccccc1)c1ccccc1 (some centres not stated),?,?,?,13µM*,6.51µM*
O=C(Nc1nnc(-c2ccncc2)s1)Nc1ccccc1F,-19.2,11.0%,1.1%,?,?
Cc1ccc2c(c1)N(C(=O)CCC(=O)NCCCN1CCC(Cc3ccccc3)CC1)CCO2,-28.2,?,?,18.4µM*,?
O=C1c2ccccc2C(=O)N1CCCCN(C(=O)c1ccco1)c1ccc(Cl)cc1,-12.6,-0.1%,2.3%,?,?
SMILES,IL-1B inflam inh,HT1080 IDH1KD tx,HT1080-NT tox,DT40 TDP1 no CPT,TDP1 cell CPT
COc1cc(N=Nc2c(O)c3ccccc3[nH]c2=O)c(OC)cc1N=Nc1ccccc1,24.1,6.7%,1.7%,13µM*,?
CC1=C(C(=O)N(C(C)C)C(C)C)CC(CC(=O)NCCCCc2ccccc2)C(=O)N1Cc1ccc(F)cc1 (configuration not stated),-56.0*,?,?,?,?
CC(C)n1cc2c(N)ncnc2n1,-1.7,0.5%,-0.1%,6.4%,6.3%
CCOc1ccc([C@@H]2CC=C(C(=O)O)[C@H](c3cccc(Cl)c3)N2S(=O)(=O)c2ccc(C)cc2)cc1,39.6,12.0%,4.5%,?,?
CCN(CC)c1ccc(C2C(C(=O)OC(C)C)C(=O)CC(C)(O)C2C(=O)OC(C)C)cc1 (configuration not stated),-10.2,-1.7%,-2.7%,13µM*,14.6µM*
COC(=O)Cn1ccnc1[N+](=O)[O-],-5.1,-2.9%,0.7%,-5.5%,-5.5%
CC(=O)Nc1cccc(C(=O)OC(C)C(=O)N2CCc3ccccc32)c1 (configuration not stated),-2.1,-2.9%,-20.3%,4.11µM*,29.1µM*
CSc1nc(N2CCOCC2)nc2ccc(C)cc12,-14.8,6.3%,13.7%,?,?
CCOC(=O)Cn1c(CN(Cc2ccccc2)Cc2ccccc2)nc2c1c(=O)n(C)c(=O)n2C,28.7,9.1%,-0.4%,?,20.6µM*
COc1cc(=O)n2c(c1C(=O)NC(C)c1ccco1)CCN(C(=O)c1ccc(F)cc1Cl)CC2 (configuration not stated),·,·,·,0.1%,-9.8%
c1csc(CNc2ccn3nc(-c4ccc(OCCN5CCOCC5)cc4)cc3n2)c1,-14.1,?,?,16.4µM*,20.6µM*
COc1cccc(CNC(=O)CCS(=O)(=O)c2ccc3c(c2)NC(=O)CO3)c1,6.6,15.2%,0.6%,4.6%,5.6%
CC(C(=O)Nc1ccc(S(=O)(=O)N2CCCC2)cc1)N1CCN(c2ccccc2O)CC1 (configuration not stated),-2.2,0.0%,-10.7%,23.1µM*,?
O=C(CCc1ccccc1)c1ccc2c(c1)OCCCO2,-23.4,11.5%,0.0%,-1.6%,-9.3%
Cc1ccc(S(=O)(=O)N[C@H](C(=O)OCC(=O)N2N=C(c3ccc(Cl)cc3)CC2c2ccco2)C(C)C)cc1 (some centres not stated),-18.2,-8.4%,-9.8%,23.1µM*,23.1µM*
CC1(C(=O)NCc2ccccc2Br)CCN1C(=O)Cc1ccc(-c2ccccc2)cc1 (configuration not stated),-11.2,?,16.4µM*,?,?
NS(=O)(=O)c1ccc(CCNC(=O)COC(=O)/C=C/c2cc(Br)ccc2F)cc1,-28.2,-20.1%,-5.7%,?,?
Cc1ccccc1CNC(=O)C1CCN(c2nnc(-n3c(C)ccc3C)s2)CC1,·,·,·,?,16.4µM*
CCOc1ccc(CN(C(=O)c2nc(SC)ncc2Cl)C2CCS(=O)(=O)C2)cc1 (configuration not stated),·,·,·,16.4µM*,-24.9%
C=C1C(=O)[C@]23C[C@H]1CCC2[C@]1(C)CCC[C@@](C)(C(=O)O)C1C[C@@H]3O (some centres not stated),-121.4*,2.31µM*,4.11µM*,1.64µM*,1.46µM*
CCN(CC)C(=O)c1cn(CC)c(=O)c2cc(OC)c(OC)cc12,5.2,-1.3%,-2.8%,-15.7%,-12.4%
COc1ccc(-c2ccc([C@H]3[C@H]4C=CC[C@@H](C)[C@@H]4C(=O)N3Cc3ccccc3)c(F)c2)cc1C,10.7,-6.9%,-15.3%,14.6µM*,14.6µM*
CCOC(=O)/C=C/C(=O)Nc1ccccc1-c1ccccc1NC(=O)/C=C/C(=O)OCC,-83.1*,23.1µM*,?,5.17µM*,4.61µM*
O=c1c2cn[nH]c2nc(SCc2ccccc2F)n1-c1ccc(Br)cc1,-149.1*,18.4µM*,-0.3%,?,?
COc1cccc(C(=O)NCCS(=O)(=O)NCc2ccc(Cl)cc2)c1,-4.1,-11.3%,-1.2%,-10.6%,-0.6%
COc1ccccc1N(C)S(=O)(=O)c1ccc(Cl)c(C(=O)NNC(=O)c2ccccc2O)c1,111.7,-1.4%,-4.2%,?,?
Cc1ccc(NC(=O)CSc2nnc(-c3n[nH]c4ccccc34)n2-c2ccccc2)c(C)c1,-51.1*,?,-25.3%,?,14.6µM*

# Source: PubChem (National Center for Advancing Translational Sciences (NCATS))
